Akt phos inh = HTS Assay for Inhibitors of Akt Phophorylation: Primary Screen | Neuro2A IGF-stimulated pAkt S473 HTRF, 20 min; hits give low values | activity change, % for hits at 50 µM | 0.32% of 360,000 active; in the data active = activity change below about -80%; inconclusive = mostly about -51% to -80%
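Neuro2A cells (4,500/well, DMEM with 0.5% FBS) were treated with compound at a single 50 µM final concentration, stimulated with 6 nM IGF for 20 min at 37 °C, and lysed. Phospho-Akt Ser473 was read by HTRF as 665/615 ratio ×10^4.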
PINK1 modulator = A Quantitative High throughput Screen to Identify Chemical Modulators of PINK1 Expression. PINK1 immunofluorescence, high-content cytometry, 24 h. Potency, µM (doses to about 76.6 µM), most hits filed as activators. 0.2% of 410,000 active; active = well fitted activation curve with a large enough effect; inconclusive = small, poorly fitted or top-dose-only effect; cell line not stated here; note: nearly all actives have a fitted effect of over 65% in size
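Stable cell line, 250 cells/well, 12 h attachment; compounds pinned at 5 concentrations, 24 h; CCCP control. Fixed with nuclear dye, primary antibodies 12 h at 10 degrees C, secondary plus cell stain; laser-scanning cytometer read.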
Vif-APOBEC3G blk = qHTS for Inhibitors of Vif-A3G Interactions: qHTS. 0.076% of 410,000 active. HeLa A3G-eYFP + Vif (tagged APOBEC3G with the HIV-1 protein that degrades it), YFP fluorescence, overnight. Potency, µM (highest dose often 46.1 µM), usual class: inhibitors; note: nearly all actives have a fitted effect of over 60% in size
Target sequence (Q9HC16 whole entry, looked up): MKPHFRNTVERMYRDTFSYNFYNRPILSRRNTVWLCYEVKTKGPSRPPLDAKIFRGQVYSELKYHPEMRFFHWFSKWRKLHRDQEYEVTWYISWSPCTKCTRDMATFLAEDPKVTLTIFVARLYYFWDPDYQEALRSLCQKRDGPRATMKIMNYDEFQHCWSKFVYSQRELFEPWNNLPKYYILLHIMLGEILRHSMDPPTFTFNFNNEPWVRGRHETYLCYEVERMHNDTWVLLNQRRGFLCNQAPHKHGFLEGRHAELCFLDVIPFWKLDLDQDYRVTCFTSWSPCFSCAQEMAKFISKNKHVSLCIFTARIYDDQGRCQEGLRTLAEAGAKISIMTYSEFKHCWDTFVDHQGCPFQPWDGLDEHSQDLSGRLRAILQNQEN
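HeLa cells stably expressing Vif and C-terminally eYFP-tagged A3G, seeded overnight at 37 deg C, then exposed to compound by pintool overnight at 37 deg C. Rise in yellow fluorescence (Ex 488/Em 500-530, Acumen) marks blocked Vif-driven A3G degradation.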
LDHA block = qHTS assay for inhibitors of human lactate dehydrogenase. L-lactate dehydrogenase A chain (Homo sapiens), P00338. purified LDHA, NADH/diaphorase-resazurin fluorescence; hits give low values. 0.15% of 480,000 active. activity change, % (values are at about 110 or 230 µM); in the data active = activity change below about -30%; inconclusive = mostly about -25% to -30%
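Human LDH5 at 2 nM final in Tris HCl pH 7.4 with 0.06 mM NADH and 0.2 mM pyruvate, reacted 5 minutes at room temperature. Remaining NADH coupled via diaphorase/resazurin; resorufin fluorescence read at 0 and 20 minutes, normalized to enzyme-free and DMSO wells.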
Vif-APOBEC3F blk = qHTS for Inhibitors of Vif-A3F Interactions: qHTS; HeLa A3F-eYFP + Vif (tagged APOBEC3F with the HIV-1 protein that degrades it), YFP fluorescence increase; Potency, µM (titrated, usually from 46.1 µM); 0.2% of 390,000 active; note: nearly all actives have a fitted effect of over 65% in size
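HeLa cells stably expressing Vif plus C-terminally eYFP-tagged A3F were seeded, incubated overnight at 37 deg C, dosed with compound, incubated overnight again at 37 deg C. Yellow fluorescence (Ex 488/Em 500-530) reported blocked Vif-mediated A3F-eYFP degradation.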
Glioma ERSR ind = qHTS for Inducers of the Endoplasmic Reticulum Stress Response (ERSR) in Human Glioma: qHTS; Potency, µM, hits mostly activators; 0.02% of 420,000 active; U87-MG GRP78 promoter luciferase reporter, 16 h; AID 602332, 2012; note: series mostly up to about 76 µM; nearly all actives have a fitted effect of over 35% in size
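Stably transfected U87-MG glioma cells carrying a GRP78-based luciferase sensor; 16 h compound incubation. Luminescence end-point read 10 min after Bright-Glo addition at room temperature.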
Numbers stand for hits; i = inactive; ? = inconclusive; nt = not tested or not shown. The list is not random: actives were taken first. Their share in the collection is about 0.74%. Unless noted, calls come from the whole dose curve; as a rule, active = well fitted curve in the direction sought with a large enough effect; inconclusive = small, poorly fitted or top-dose-only effect, or another doubt; inactive = no such curve, though single readings can be large; an effect the other way counts as inactive or inconclusive.

SMILES	Akt phos inh	PINK1 modulator	Vif-APOBEC3G blk	LDHA block	Vif-APOBEC3F blk	Glioma ERSR ind
COc1ccc(C(=O)c2sc3nc(C)cc(-c4cccs4)c3c2N)cc1	i	i	12.6µM	i	22.4µM	i
O=C(c1ccccc1)C1CCN(c2ncc(C(F)(F)F)cc2Cl)CC1	nt	nt	nt	i	nt	nt
CCCC(C)NC(=O)COC(=O)CCS(=O)(=O)c1ccc(C)cc1 (stereo not drawn)	nt	nt	nt	-30.8	nt	nt
O=C(O)CCn1c2c(c3ccccc31)CCCC2	i	i	i	i	i	i
COc1cc(OC)cc(C(=O)N2CCN(C3CCN(Cc4ccccc4)CC3)CC2)c1	nt	i	i	-31	i	i
COc1cccc(NC(=O)/C=C/c2ccco2)c1	i	i	i	i	i	i
COc1cccc(C2C3CN(C)CC=C3C(C#N)=C(N)C2(C#N)C#N)c1OC (stereo not drawn)	i	35µM	i	i	i	i
CN(C)c1ccc(/C=C/c2c[n+](C)cc3ccccc23)cc1	nt	45µM	i	i	nt	i
CCOc1ccc(NC(=O)Cn2nc(C(=O)O)c3ccccc3c2=O)cc1	nt	nt	nt	i	nt	nt
CC(C)(C)c1cc(C(=O)O)cc(C(C)(C)C)c1O	nt	nt	nt	i	nt	nt
CCC(/C=C1\Sc2ccc(OC)cc2N1CCO)=C\c1sc2ccc(OC)cc2[n+]1CCO	i	14µM	i	i	i	i
CCCn1c2c(c(=N)c3c1CCC3)CCCC2	i	i	i	-36	i	i
CC(=O)c1sc2nc(-c3cccs3)ccc2c1N	i	i	i	i	i	i
O=C(COC(=O)C1COc2ccccc2O1)NC(=O)NC1CCCC1 (stereo not drawn)	-98%	i	i	i	i	i
O=C(O)CCN1C(=O)/C(=C\c2cccc(OCC(=O)Nc3ccc(Cl)cc3)c2)SC1=S	i	i	i	i	i	i
CCOC(=O)CNC(=O)CNC(=O)c1ccc(OC)cc1	-108%	i	i	i	i	i
CCOP(=O)(OCC)c1nc(-c2ccc(Br)cc2)oc1N1CCCCC1	i	i	i	i	i	i
C[N+]1(C2CCC3CCC2C3O)CCCC1 (stereo not drawn)	i	i	i	i	i	i
Cn1c(=O)c2sccc2n(CC(=O)NCC2CCCO2)c1=O (stereo not drawn)	nt	nt	nt	-41	nt	nt
COc1ccc2nc3sc(C(=O)Nc4cc(Cl)c(OC)cc4OC)cc3cc2c1	nt	i	?	i	7.08µM	i
COc1ccccc1CNC(=O)Cn1c(=O)c2c(ncn2CC(C)C)n(Cc2ccccc2)c1=O	nt	nt	nt	i	nt	nt
COc1ccc(N2C(=O)c3ccccc3NC2c2ccc(OC)c(CSc3ccccn3)c2)cc1 (stereo not drawn)	-91.6%	10µM	i	i	i	i
N#C/C(=N\Nc1ccccc1Cl)C(=O)c1ccccc1	i	?	i	i	i	i
COc1cccc(-c2nc(CS(=O)(=O)CC(=O)Nc3cccc(C(F)(F)F)c3)c(C)o2)c1	nt	nt	nt	-30	nt	nt
CCc1ccc(C(C)(c2ccc(O)cc2)c2ccc(O)cc2)cc1	nt	nt	nt	i	nt	nt
SMILES	Akt phos inh	PINK1 modulator	Vif-APOBEC3G blk	LDHA block	Vif-APOBEC3F blk	Glioma ERSR ind
Cc1ccccc1CSCCNS(C)(=O)=O	i	i	i	i	i	i
CN1CCN(C(=O)C(C(=O)c2ccc(F)cc2)n2ccccc2=O)CC1 (stereo not drawn)	-98.9%	i	i	i	i	i
N#CC(C#N)=C1C=C2C=C(N3CCOCC3)CCC2CC1 (stereo not drawn)	i	16µM	i	i	11µM	i
CCOC(=O)c1c(NC(=O)CSc2nnc(-c3ccc(OC)cc3)o2)sc2c1CCC2	i	i	i	i	i	i
Cc1sc2ncnc(N(C)CCc3ccccn3)c2c1C	i	i	i	-32	i	i
CSc1cccc(NC(=O)C2CC3C=CC2C3)c1 (stereo not drawn)	nt	nt	nt	i	nt	nt
CCOC(=O)Cc1c(C(=O)OCC)[nH]c2c1C(=O)CCC2	nt	nt	nt	i	nt	nt
COc1ccc2nc(SCC(C)=O)c(C#N)cc2c1	i	i	?	i	3.5µM	i
Cc1ccc(NC(=O)COC(=O)CNC(=O)C2CCCCC2)cc1S(=O)(=O)N(C)C	i	i	i	i	i	i
CCCn1c(SCC(=O)NCc2ccccc2)nnc1-c1ccncc1	-115.0%	i	i	i	i	i
Cc1ccc2c(Cl)cc(Cl)c(OCC(=O)N3CCCCC3)c2n1	nt	nt	nt	i	nt	nt
CN1CCN(C2=CC3=CC(=C(C#N)C#N)CCC3CC2)CC1 (stereo not drawn)	i	?	i	i	i	i
CC(=O)OC1C2CCC1C([N+]1(C)CCCCC1)CC2 (stereo not drawn)	i	i	i	-34	i	i
O=C(CCc1cccs1)Nc1cccc2c1CCCC2	nt	nt	nt	i	nt	nt
CC(/C=C/c1ccc(N(C)C)cc1)=N\N=C(/N)SC1CC(=O)N(c2ccc(C(=O)O)cc2)C1=O (stereo not drawn)	i	?	i	i	25.1µM	i
O=C(Nc1cc(Cl)ccc1O)c1snnc1-c1ccccc1	i	11.2µM	i	i	i	i
COc1ccc2nc(Nc3nc(CSc4nnnn4-c4ccccc4)cc(=O)[nH]3)nc(C)c2c1	-120%	i	i	i	i	i
Cc1ccccc1/C=C/C(=O)c1c(C)nc2ccccc2c1-c1ccccc1	nt	nt	nt	i	nt	nt
CCOC(=O)N1CCN(C(=O)c2oc3ccc(S(=O)(=O)N4CC(C)CC(C)C4)cc3c2C)CC1 (stereo not drawn)	i	i	i	i	i	i
CC(C)Cn1cnc2c1c(O)nc(=O)n2Cc1ccccc1	nt	nt	nt	i	nt	nt
N#Cc1cc(C(=O)c2cc(Br)ccc2O)cn(C2CCCCC2)c1=O	i	22µM	i	i	i	i
COc1ccc(S(=O)(=O)Nc2ccccc2-c2nc3ccccc3[nH]c2=O)cc1	i	i	?	i	3.5µM	i
CC1=C/C(=C\C=C(C#N)C#N)N(C)c2ccccc21	i	?	1.78µM	i	?	i
CC1(C)CC2(CCO1)OC(=O)CC2C(=O)Nc1cccc2ccccc12 (stereo not drawn)	-88%	i	i	i	i	i
CCOC(=O)C1CCN(CC(C)(C)NS(=O)(=O)c2ccc(C)cc2)CC1	i	i	i	i	i	i
CC(C)(C)Cc1c(-c2ccc(F)cc2)nc2ccc(Br)cn12	i	35µM	i	i	?	i
COc1ccc(Cl)cc1NC(=O)c1ncoc1-c1ccc(OC)c(OC)c1	nt	nt	nt	i	nt	nt
Cn1c(CSc2nc3ccccc3s2)nnc1SCC(=O)NCCCN1CCOCC1	-136%	i	i	i	i	i

Compound activity: PubChem, National Center for Advancing Translational Sciences (NCATS)
